High-throughput results from PubChem.
PfHsp90 set2: growth inhibition of PfHsp90-expressing yeast, primary screen, antimalarial PfHsp90 inhibitor project, S. cerevisiae, BacTiter-Glo luminescence, single point, set 2 | BacTiter-Glo ATP, 48 h; yeast lacking PDR1 and PDR3 efflux regulators | inhibition, % at 9.4 µM | 310,000 tested, 0.32% active | AID 504621, 2011;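 active = every replicate shows inhibition above about 80%, whatever the replicate mean, limit read from the data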
TIM10 inh: growth inhibitors of isogenic TIM10 control yeast, primary screen, counter-screen for tim10-1 yeast inhibitor project, luminescence, uHTS. inhibition, % at 10 µM. S. cerevisiae TIM10 strain growth, BacTiter-Glo luminescence, 24 h. 330,000 tested, 1.4% active;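 active = inhibition of 40% or more at the single tested concentration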;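 also: wild-type TIM10 isogenic control strain grown at permissive 25 °C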
SKKanGAS inh: S. pyogenes SKKanGAS growth inhibitors in kanamycin, primary screen, streptokinase expression inhibitor project, SKKanGAS strain, BacTiter-Glo luminescence; 6 h; inhibition, % at 7.5 µM; 300,000 tested, 1.3% active;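 active = mean replicate score, as percent of positive control median, at least 50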;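 also: strain carries kanamycin resistance gene driven by streptokinase promoter and grows in 40 µg/ml kanamycin; loss of luminescence reflects streptokinase promoter inhibition or plain growth inhibition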
V-ATPase pHluor: regulators of yeast V-ATPase proton pumping, primary screen, pHLuorin cytosolic pH fluorescence. S. cerevisiae. response, % at 10 µM. 350,000 tested, 0.37% active. AID 504577, 2011; in the data active = response mostly above about 7.3%, no sharp cut-off; inactive = mostly below about 5.4%; also: actives read high
tim23-1 inh: growth inhibitors of tim23-1 mutant yeast, primary screen, luminescence, uHTS | inhibition, % at 20 µM | AID 463212, 2010 | 330,000 tested, 1.3% active | S. cerevisiae tim23-1 growth, BacTiter-Glo luminescence, 24 h;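 active = growth inhibition of the mutant yeast at or above 50%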;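 also: temperature-sensitive mutant grown at 25 °C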
tim10-1 inh: growth inhibitors of tim10-1 mutant yeast, primary screen, luminescence, uHTS | S. cerevisiae tim10-1 ts strain growth, BacTiter-Glo, 24 h | inhibition, % at 20 µM | 330,000 tested, 2.2% active | AID 463190, 2010;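 active = inhibition of at least 40%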;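 also: mutant grown at 25 °C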
tim10-1 confirm: growth inhibitors of tim10-1 mutant yeast, confirmation, single concentration, luminescence, S. cerevisiae; inhibition, % at 20 µM; 7,400 tested, 56% active; shares compounds with tim10-1 inh; S. cerevisiae tim10-1 ts strain growth, BacTiter-Glo, 24 h;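 active = inhibition of yeast growth at or above a set limit in either of two repeat tests at 20 µM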;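 also: tim10-1 mutant grown at permissive 25 °C to find synthetic lethal compounds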
TIM10 conf: growth inhibitors of wild-type TIM10 yeast, confirmation, counter-screen for tim10-1 synthetic lethality project, single concentration, luminescence, S. cerevisiae. shares compounds with TIM10 inh. S. cerevisiae tim10 strain growth, BacTiter-Glo luminescence, 24 h. inhibition, % at 10 µM. 4,600 tested, 63% active. AID 463215, 2010;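 active = inhibition of yeast growth at or above a set limit in either of two replicates at 10 µM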; also: this counterscreen used the strain with wild-type TIM10
tim23-1 conf: tim23-1 mutant yeast growth inhibitors, confirmation, luminescence, single concentration; inhibition, % at 20 µM; AID 463218, 2010; shares compounds with tim23-1 inh; 4,400 tested, 83% active; S. cerevisiae tim23-1 growth, BacTiter-Glo luminescence, 24 h;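 active = inhibition above about 39% in either of two replicate wells at 20 µM, limit read from the data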;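 also: temperature-sensitive tim23-1 mutant grown at 25 °C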
Each line names hits and unclear results; the compound was inactive in the other large screens (follow-up assays come after a bar, where shown). Hits are enriched below; roughly 4.6% of the tested compounds scored in any of these assays.

N/C(=N\OC(=O)Nc1ccccc1)c1ncc([N+](=O)[O-])s1	TIM10 inh 57, tim23-1 inh 77, tim10-1 inh 51 | tim10-1 confirm 48 | TIM10 conf 60 | tim23-1 conf inactive
Cc1cc(C)nc(Sc2nc(Nc3ccccc3)nc(Sc3nc(C)cc(C)n3)n2)n1	none
Cc1ccc(-c2csc(NC(=O)c3ccc(F)cc3)c2C(=O)O)cc1	TIM10 inh 82.3, tim23-1 inh 77.2, tim10-1 inh 81.2 | tim10-1 confirm 81.7 | TIM10 conf 94.2 | tim23-1 conf 88.4
Cc1[nH]n(-c2ccccc2)c(=O)c1C(C[N+](=O)[O-])c1ccc(F)cc1 (stereo not drawn)	TIM10 inh 48, tim23-1 inh 83, tim10-1 inh 60 | tim10-1 confirm 41 | TIM10 conf inactive | tim23-1 conf 64
CC/C(C)=N/Nc1cccc([N+](=O)[O-])c1	none
COc1ccc(C(=O)Nc2ccccc2C(=O)N/N=C/c2ccco2)cc1	TIM10 inh 47, tim23-1 inh 72, tim10-1 inh 67 | tim10-1 confirm 68 | TIM10 conf 43 | tim23-1 conf 72
O=C1c2ccc([N+](=O)[O-])cc2C(=O)N1Cc1cccnc1	none
Cc1cc(N/N=C/c2cccc(Cl)c2)nc(NCc2ccccc2)n1	none
N/C(Cc1ccc(Cl)c(Cl)c1)=N\OC(=O)c1cccs1	PfHsp90 set2 104.2, TIM10 inh 86.0, tim23-1 inh 61.6, tim10-1 inh 56.0 | tim10-1 confirm inactive | TIM10 conf 84.3 | tim23-1 conf 42.4
NC(=S)N/N=C/c1ccc(-c2cc(Cl)ccc2Cl)o1	TIM10 inh 45, tim23-1 inh 54, tim10-1 inh 44 | tim10-1 confirm inactive | TIM10 conf 39 | tim23-1 conf 62
COc1ccc(-c2cc3nc4n(c(=O)c3s2)CCC4)cc1	TIM10 inh 70.3, SKKanGAS inh 99.1, tim23-1 inh 58.3, tim10-1 inh 57.7 | tim10-1 confirm 53.7 | TIM10 conf 75.8 | tim23-1 conf 55.1
Clc1ccc(N=c2ssnc2Cl)cc1	PfHsp90 set2 104, tim23-1 inh 63, tim10-1 inh 54 | tim10-1 confirm 66 | tim23-1 conf 88
Fc1cccc(F)c1/C=C/c1ccc2ccccc2n1	none
CCC(C)n1c(SCC(=O)Nc2cc(C)on2)nc2ccccc2c1=O (stereo not drawn)	none
COc1cc(C=O)c(Br)cc1OC1CCCC1	TIM10 inh 45, tim23-1 inh 56, tim10-1 inh 48 | tim10-1 confirm 33 | TIM10 conf 34 | tim23-1 conf 53
COc1ccccc1CN(Cc1nc2ccccc2c(=O)[nH]1)C(=O)Nc1ccc(C)cc1	TIM10 inh 55, tim23-1 inh 59, tim10-1 inh 43 | tim10-1 confirm 38 | TIM10 conf 40 | tim23-1 conf 51
O=C1/C(=C/c2ccc([N+](=O)[O-])cc2)CCc2ccccc21	none (no result: PfHsp90 set2, V-ATPase pHluor)
Cc1ccc(-c2nn3c(-c4ccccc4)nnc3o2)cc1	none (no result: PfHsp90 set2, TIM10 inh, SKKanGAS inh, tim23-1 inh, tim10-1 inh)
CC(C)[C@H](NC(=O)c1c(F)cccc1F)C(=O)OCC(=O)NNC(=O)c1ccccc1	none (no result: PfHsp90 set2, TIM10 inh, SKKanGAS inh, tim23-1 inh, tim10-1 inh)
COC(=O)c1c(NC(=O)c2cccc(S(=O)(=O)N3CCN(C)CC3)c2)sc(C)c1C	tim23-1 inh 55, tim10-1 inh 57 (no result: PfHsp90 set2) | tim10-1 confirm 42 | tim23-1 conf 47
C=CCN(c1ccccc1)S(=O)(=O)c1cccc(C(=O)Nc2ccc(N3CCOCC3)cc2)c1	none (no result: PfHsp90 set2, SKKanGAS inh)
O=C(Nc1ccc(F)cc1)C1C(c2ccccc2)C1(Cl)Cl (stereo not drawn)	TIM10 inh 41, tim23-1 inh 59, tim10-1 inh 48 | tim10-1 confirm 39 | TIM10 conf inactive | tim23-1 conf 40
Cc1cc(C)c(C(=O)CC(=O)c2ccccc2Cl)c(O)c1	SKKanGAS inh 83, tim23-1 inh 65, tim10-1 inh 48 | tim10-1 confirm 36 | tim23-1 conf 76
CC1=C(C)Cc2c(OC(=O)c3ccccc3)ccc(OC(=O)c3ccccc3)c2C1	none (no result: PfHsp90 set2, V-ATPase pHluor)
O=C1c2ccccc2C(=O)c2c(O)c(O)cc(O)c21	tim23-1 inh 77, tim10-1 inh 47 (no result: SKKanGAS inh) | tim10-1 confirm inactive | tim23-1 conf 70
O=c1oc2ccccc2nc1/C=C(O)/C=C/c1ccc(F)cc1	TIM10 inh 56, tim23-1 inh 64, tim10-1 inh 41 | tim10-1 confirm 59 | TIM10 conf 58 | tim23-1 conf inactive
COc1ccc2c(c1)CC/C2=N\OC(=O)c1ccccc1OC	TIM10 inh 71.2, tim23-1 inh 81.1, tim10-1 inh 52.8 | tim10-1 confirm 38.2 | TIM10 conf 80.4 | tim23-1 conf 79.5
Cc1ccccc1-c1n[nH]nc1C1=CC(=O)C[C@H](c2ccc(F)cc2)C1	none (no result: PfHsp90 set2, TIM10 inh, SKKanGAS inh, tim23-1 inh, tim10-1 inh)
COc1ccc(N(CC(=O)N/N=C/c2ccco2)S(=O)(=O)c2ccccc2)cc1Cl	none
COc1ccc(C2CC(=O)Oc3cc(C)cc(C)c32)cc1 (stereo not drawn)	none (no result: SKKanGAS inh)
CCCCN1C(=O)C(=Nc2cccc3cnccc23)c2ccccc21	TIM10 inh 42, tim23-1 inh 71, tim10-1 inh 45 | tim10-1 confirm 46 | TIM10 conf 35 | tim23-1 conf 67
COc1ccc(C(=O)On2c(-c3ccc(Br)cc3)nc3ccccc3c2=O)cc1	TIM10 inh 74, tim23-1 inh 61, tim10-1 inh 57 | tim10-1 confirm 52 | TIM10 conf 74 | tim23-1 conf 79
CCCCC(=O)NC(c1ccc(N(CC)CC)cc1)c1ccc2cccnc2c1O (stereo not drawn)	none
O=C(NNC1=C(C(=O)C(F)(F)F)CCC1)c1cccc(O)c1	none
Cc1cccc(CS(=O)(=O)c2ncc(Cl)c(C(=O)Nc3c(C)cccc3C)n2)c1	tim23-1 inh 56, tim10-1 inh 46 | tim10-1 confirm inactive | tim23-1 conf inactive
CCOC(=O)C(=Cc1ccc(-n2cncn2)cc1)C(=O)OCC	PfHsp90 set2 inconclusive, TIM10 inh 67, tim23-1 inh 52, tim10-1 inh 62 | tim10-1 confirm 52 | TIM10 conf 47 | tim23-1 conf 71
